According to PubChem BioAssay:
Results with a measured potency or affinity are listed apart. Activity calls are given as the source filed them. Unless noted, how the calls were made is not given here.

Each molecule was assayed against Calcium-dependent protein kinase 1 (Plasmodium falciparum (isolate 3D7)) (UniProt P62344) (assay: PfCDPK1 kinase inhibitors, biochemical, TCAMS library (AID 1159585; cut-off not given, nearly all actives have IC50 up to about 0.98 µM;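 further: inhibitors leave more ATP so luminescence rises with inhibition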)). Details: recombinant PfCDPK1, Kinase-Glo ATP depletion luminescence.
Calcium-dependent protein kinase 1 (Plasmodium falciparum (isolate 3D7)), sequence (P62344 whole entry, looked up): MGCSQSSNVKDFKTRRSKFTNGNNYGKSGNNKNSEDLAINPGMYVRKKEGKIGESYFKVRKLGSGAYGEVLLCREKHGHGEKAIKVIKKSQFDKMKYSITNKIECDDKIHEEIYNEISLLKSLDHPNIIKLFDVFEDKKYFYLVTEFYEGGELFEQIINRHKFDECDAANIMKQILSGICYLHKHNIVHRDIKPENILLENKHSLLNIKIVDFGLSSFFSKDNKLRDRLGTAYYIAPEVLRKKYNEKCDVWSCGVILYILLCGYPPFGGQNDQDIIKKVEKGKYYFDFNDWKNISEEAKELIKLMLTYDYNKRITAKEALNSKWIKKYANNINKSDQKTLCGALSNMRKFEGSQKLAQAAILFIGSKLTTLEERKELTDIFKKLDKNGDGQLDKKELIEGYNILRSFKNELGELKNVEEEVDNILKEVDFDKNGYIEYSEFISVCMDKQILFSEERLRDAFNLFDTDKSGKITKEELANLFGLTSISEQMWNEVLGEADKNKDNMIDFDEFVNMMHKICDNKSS

outcome, inactive:
COc1ccc(C(=O)NC2CCN(c3ccnc4cc(Cl)ccc34)C2)cc1 (stereo not given)
CC(C)(C)NCc1cc(Nc2ccnc3cc(Cl)ccc23)ccc1F
O=C(NC1CCC(CCN2Cc3ccc(Br)cc3C2)CC1)c1cccc(-c2cccnc2)c1 (stereo not given)
CC(C)Nc1nc(NCCc2cnc[nH]2)nc(NCc2ccc(Cl)c(Cl)c2)n1
N#Cc1ccc(N(CCNS(=O)(=O)c2cc(Br)c(Cl)s2)Cc2ccccc2C(F)(F)F)cc1C(F)(F)F
COCCCNc1sc(S(=O)(=O)c2ccccc2)nc1S(=O)(=O)c1ccc(C)cc1
O=C(/C=C/c1ccc(Cl)cc1)NCCCCCN1CCC(C(=O)Nc2ccc(Cl)cc2)CC1
O=C(NCCCNc1nc2ccccc2[nH]1)c1cccc(OC(F)(F)F)c1
NC(=O)c1cccc(CNCc2ccc(-c3cccc(-c4nc5ccccc5[nH]4)c3)cc2)c1
C[C@@H]1CN(c2ncc(-c3ccc(CNC4Cc5ccccc5C4)cc3)cn2)C[C@H](C)N1
Oc1ccc(-c2ccccc2)cc1CN1CCCCCC1
Cc1cccc(Cn2c(C(N)=O)nn(-c3ccc([N+](=O)[O-])cc3C#N)c2=S)c1
O=C(Nc1ccncc1)c1cc(C(=O)Nc2ccncc2)cc([N+](=O)[O-])c1
CC(C)(C)C(Cn1ccnc1)NCc1cn[nH]c1-c1ccc(-c2ccccc2)cc1 (stereo not given)
COc1cc(CNC[C@@H](O)[C@H](Cc2ccccc2)NC(=O)c2cc(C3CCCC3)cc(N3CCCS3(=O)=O)c2)cc(OC)c1
Cc1ccccc1Nc1nc(Nc2ccccc2)c2ccccc2n1
CCCc1cn2c3c(cc(C(=O)N[C@@H](Cc4ccccc4)[C@H](O)CNC4CCOCC4)cc13)N(C)S(=O)(=O)CC2
COc1ccc(CNC(=O)NC2CCN(c3ccnc(Nc4ccc(F)cc4)n3)CC2)cc1
CC(C)COc1ccc(Cl)cc1Cc1ccc(-c2nc3ccc(C(F)(F)F)cc3[nH]2)o1
O=C(/C=C/c1c[nH]c2ccccc12)NCCCCCN1CCC(c2c[nH]c3ccccc23)CC1
Cc1noc(C)c1-c1ccc2c(Nc3ccccc3C(C)(C)C)c(C(=O)NCc3ccc(C(F)(F)F)cc3)cnc2c1
CN(C)C(=O)O[C@@H]1CN[C@H](C#Cc2cc3ncnc(Nc4ccc5c(cnn5Cc5cccc(F)c5)c4)c3s2)C1
CCOC(=O)c1cc(C(=O)NCCCCN2CCC(c3ccc(CC)cc3OCC)CC2)ccc1-c1ccc(C(F)(F)F)cc1
Cc1cc(Nc2ccnc(-c3ccc(Cl)cc3)n2)ccn1
Cc1ccc(Nc2nc(N)c3ccccc3n2)cc1
O=C(N[C@H]1CCN(Cc2ccc(OCCN3CCCC3)c(Cl)c2)C1)c1ccc(Cl)c(Cl)c1
CC(Cc1ccc(NC(=O)COc2ccc(CC(C)NCCc3cccc(Cl)c3)cc2)cc1)NCCc1cccc(Cl)c1 (stereo not given)
O=C(Nc1ccc(-c2ccc(-c3nc4ccccc4[nH]3)s2)cc1)c1ccncc1
Cc1nc2nc(N)nc(N)c2c(C)c1Cc1cccc(C(N)=O)c1
COc1ccc(-c2ccc(NC(=O)c3ccc(Cl)cc3)cc2)cc1CN1CCNCC1
Oc1ccc(Nc2nc(NCc3ccccc3)c3ccccc3n2)cc1
COc1cc(F)c2ncc(Cl)c(CCN3CCC(NCc4ccc5c(c4)NC(=O)CO5)CC3)c2c1
FC(F)(F)c1ccc2nc(-c3cccc(-c4cccc(CNCC5CCCO5)c4)c3)[nH]c2c1 (stereo not given)
OCCN1CCN(Cc2ccc(-c3cccc(-c4nc5ccc(C(F)(F)F)cc5[nH]4)c3)cc2)CC1
Clc1cnc2ccc3c(c2c1CCN1CCC(NCc2cc4c(cn2)OCCO4)CC1)OCCO3
CC(CCc1ccccc1)NCC(O)c1cccc([N+](=O)[O-])c1 (stereo not given)
CC(CN(C)C)C(=O)Nc1cccc(-c2cccc(-c3nc4ccc(F)cc4[nH]3)c2)c1 (stereo not given)
CC(=O)Nc1cccc(C(=O)Nc2cccc(-c3ccc(-c4nc5ccc(F)cc5[nH]4)s3)c2)c1
COc1ccc(Nc2nccc(N3CCC(NC(=O)C(C)c4ccc(Cl)cc4)CC3)n2)cc1 (stereo not given)
c1ccc(Oc2ccc(Nc3ccnc4cc(-c5cccc(CN6CCOCC6)c5)ccc34)cc2)cc1

These molecules were tested against Plasmodium falciparum protein kinase 6 (PK6, PF3D7_1337100) (UniProt Q8IDW1) (assay: PfPK6 kinase inhibitors, biochemical, TCAMS library (AID 1159586)). Details: recombinant PfPK6, Kinase-Glo ATP depletion luminescence.
Plasmodium falciparum protein kinase 6 (PK6, PF3D7_1337100), sequence (Q8IDW1 1-305): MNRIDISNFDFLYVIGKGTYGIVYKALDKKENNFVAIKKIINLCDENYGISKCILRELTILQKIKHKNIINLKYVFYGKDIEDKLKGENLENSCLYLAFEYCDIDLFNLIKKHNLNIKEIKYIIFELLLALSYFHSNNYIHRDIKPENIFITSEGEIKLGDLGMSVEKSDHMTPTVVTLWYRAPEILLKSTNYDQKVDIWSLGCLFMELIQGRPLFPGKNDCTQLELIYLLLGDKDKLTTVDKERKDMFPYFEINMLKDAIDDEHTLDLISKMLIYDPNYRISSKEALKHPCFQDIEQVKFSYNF

outcome, inactive:
COc1ccc(C(=O)NC2CCN(c3ccnc4cc(Cl)ccc34)C2)cc1 (stereo not given)
CC(C)(C)NCc1cc(Nc2ccnc3cc(Cl)ccc23)ccc1F
O=C(NC1CCC(CCN2Cc3ccc(Br)cc3C2)CC1)c1cccc(-c2cccnc2)c1 (stereo not given)
CC(C)Nc1nc(NCCc2cnc[nH]2)nc(NCc2ccc(Cl)c(Cl)c2)n1
N#Cc1ccc(N(CCNS(=O)(=O)c2cc(Br)c(Cl)s2)Cc2ccccc2C(F)(F)F)cc1C(F)(F)F
COCCCNc1sc(S(=O)(=O)c2ccccc2)nc1S(=O)(=O)c1ccc(C)cc1
O=C(/C=C/c1ccc(Cl)cc1)NCCCCCN1CCC(C(=O)Nc2ccc(Cl)cc2)CC1
O=C(NCCCNc1nc2ccccc2[nH]1)c1cccc(OC(F)(F)F)c1
NC(=O)c1cccc(CNCc2ccc(-c3cccc(-c4nc5ccccc5[nH]4)c3)cc2)c1
C[C@@H]1CN(c2ncc(-c3ccc(CNC4Cc5ccccc5C4)cc3)cn2)C[C@H](C)N1
Oc1ccc(-c2ccccc2)cc1CN1CCCCCC1
Cc1cccc(Cn2c(C(N)=O)nn(-c3ccc([N+](=O)[O-])cc3C#N)c2=S)c1
O=C(Nc1ccncc1)c1cc(C(=O)Nc2ccncc2)cc([N+](=O)[O-])c1
CC(C)(C)C(Cn1ccnc1)NCc1cn[nH]c1-c1ccc(-c2ccccc2)cc1 (stereo not given)
COc1cc(CNC[C@@H](O)[C@H](Cc2ccccc2)NC(=O)c2cc(C3CCCC3)cc(N3CCCS3(=O)=O)c2)cc(OC)c1
Cc1ccccc1Nc1nc(Nc2ccccc2)c2ccccc2n1
CCCc1cn2c3c(cc(C(=O)N[C@@H](Cc4ccccc4)[C@H](O)CNC4CCOCC4)cc13)N(C)S(=O)(=O)CC2
COc1ccc(CNC(=O)NC2CCN(c3ccnc(Nc4ccc(F)cc4)n3)CC2)cc1
CC(C)COc1ccc(Cl)cc1Cc1ccc(-c2nc3ccc(C(F)(F)F)cc3[nH]2)o1
O=C(/C=C/c1c[nH]c2ccccc12)NCCCCCN1CCC(c2c[nH]c3ccccc23)CC1
Cc1noc(C)c1-c1ccc2c(Nc3ccccc3C(C)(C)C)c(C(=O)NCc3ccc(C(F)(F)F)cc3)cnc2c1
CN(C)C(=O)O[C@@H]1CN[C@H](C#Cc2cc3ncnc(Nc4ccc5c(cnn5Cc5cccc(F)c5)c4)c3s2)C1
CCOC(=O)c1cc(C(=O)NCCCCN2CCC(c3ccc(CC)cc3OCC)CC2)ccc1-c1ccc(C(F)(F)F)cc1
Cc1cc(Nc2ccnc(-c3ccc(Cl)cc3)n2)ccn1
Cc1ccc(Nc2nc(N)c3ccccc3n2)cc1
O=C(N[C@H]1CCN(Cc2ccc(OCCN3CCCC3)c(Cl)c2)C1)c1ccc(Cl)c(Cl)c1
CC(Cc1ccc(NC(=O)COc2ccc(CC(C)NCCc3cccc(Cl)c3)cc2)cc1)NCCc1cccc(Cl)c1 (stereo not given)
O=C(Nc1ccc(-c2ccc(-c3nc4ccccc4[nH]3)s2)cc1)c1ccncc1
Cc1nc2nc(N)nc(N)c2c(C)c1Cc1cccc(C(N)=O)c1
COc1ccc(-c2ccc(NC(=O)c3ccc(Cl)cc3)cc2)cc1CN1CCNCC1
Oc1ccc(Nc2nc(NCc3ccccc3)c3ccccc3n2)cc1
COc1cc(F)c2ncc(Cl)c(CCN3CCC(NCc4ccc5c(c4)NC(=O)CO5)CC3)c2c1
FC(F)(F)c1ccc2nc(-c3cccc(-c4cccc(CNCC5CCCO5)c4)c3)[nH]c2c1 (stereo not given)
OCCN1CCN(Cc2ccc(-c3cccc(-c4nc5ccc(C(F)(F)F)cc5[nH]4)c3)cc2)CC1
Clc1cnc2ccc3c(c2c1CCN1CCC(NCc2cc4c(cn2)OCCO4)CC1)OCCO3
CC(CCc1ccccc1)NCC(O)c1cccc([N+](=O)[O-])c1 (stereo not given)
CC(CN(C)C)C(=O)Nc1cccc(-c2cccc(-c3nc4ccc(F)cc4[nH]3)c2)c1 (stereo not given)
CC(=O)Nc1cccc(C(=O)Nc2cccc(-c3ccc(-c4nc5ccc(F)cc5[nH]4)s3)c2)c1
COc1ccc(Nc2nccc(N3CCC(NC(=O)C(C)c4ccc(Cl)cc4)CC3)n2)cc1 (stereo not given)
c1ccc(Oc2ccc(Nc3ccnc4cc(-c5cccc(CN6CCOCC6)c5)ccc34)cc2)cc1
